Compounds with a hit are over-represented: about 1.3% of the library has one in this group of screens.
EBV gp42 inh – Epstein-Barr virus gp42 inhibitors, primary screen, biochemical, uHTS, fluorescence polarization; Glycoprotein 42 (Epstein-Barr virus (strain AG876)), Q1HVG2; Fluorescence polarization binding assay, mP read-out; inhibition, % (tested at 21.74 µM); 220,000 tested, 0.42% active; in the data active means inhibition above about 50%
Target sequence (Q1HVG2 whole entry, looked up): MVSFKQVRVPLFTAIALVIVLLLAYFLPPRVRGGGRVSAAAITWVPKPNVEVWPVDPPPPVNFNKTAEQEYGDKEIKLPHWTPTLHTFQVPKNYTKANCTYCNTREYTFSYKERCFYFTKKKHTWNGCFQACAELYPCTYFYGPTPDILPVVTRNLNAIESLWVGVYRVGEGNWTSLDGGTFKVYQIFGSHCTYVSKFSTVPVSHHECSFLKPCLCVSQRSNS
Bcl-xL primary – inhibitors of human Bcl-xL, primary screen, biochemical, fluorescence polarization, HTS. Bcl-2-like protein 1 (Homo sapiens), Q07817. GST-Bcl-xL / FITC-Bim BH3 peptide fluorescence polarization. inhibition, % at 10.9 µM. 320,000 tested, 0.7% active. AID 2129, 2009;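 active means inhibition above the mean of all tested compounds plus 3 SD, cutoff set per campaign, cut at about 30% in these data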;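 further: inhibitors lower millipolarization by displacing the labeled peptide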
MEX-5 binding – MEX-5 zinc finger RNA-binding disruptors – biochemical, C. elegans, fluorescence polarization, MLPCN library, primary screen | Zinc finger protein mex-5 (Caenorhabditis elegans), Q9XUB2 | 300,000 tested, 0.38% active | activity score (negative = inhibition of binding), % at 10 µM | MEX-5/FITC-TCR2 RNA binding; hits give low values;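 active means inhibition past about -25% in most replicates, and total fluorescence under double the plate's negative control median, limit read from the data; inconclusive means replicates evenly split on the limit, or fluorescence at least double controls; inactive means too little inhibition in most replicates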
MCL1 BIM primary – inhibitors of MCL1 binding to BIM-BH3, primary screen, biochemical, fluorescence polarization; Induced myeloid leukemia cell differentiation protein Mcl-1 (Homo sapiens), Q07820; GST-MCL1 / FITC-Bim-BH3 fluorescence polarization; inhibition, % at 10.9 µM; 320,000 tested, 0.68% active; AID 2057, 2009;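 active means inhibition above the mean inhibition of all tested compounds plus 3 SD, set per campaign, cut at about 40% in these data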;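 further: higher means more loss of mP so more displacement of Bim peptide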
GLD-1 RNA inh – GLD-1/TGE RNA complex disruptors, primary screen, biochemical, fluorescence polarization; purified GLD-1 + fluorescein TGE RNA; 320,000 tested, 0.44% active; AID 2280, 2010; Female germline-specific tumor suppressor gld-1 (Caenorhabditis elegans), Q17339; inhibition, % at 5.96 µM;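 active means percent inhibition above a per-plate cutoff, the plate mean of test compounds plus 3 SD, cut at about 30% in these data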
Target sequence (Q17339 whole entry, looked up): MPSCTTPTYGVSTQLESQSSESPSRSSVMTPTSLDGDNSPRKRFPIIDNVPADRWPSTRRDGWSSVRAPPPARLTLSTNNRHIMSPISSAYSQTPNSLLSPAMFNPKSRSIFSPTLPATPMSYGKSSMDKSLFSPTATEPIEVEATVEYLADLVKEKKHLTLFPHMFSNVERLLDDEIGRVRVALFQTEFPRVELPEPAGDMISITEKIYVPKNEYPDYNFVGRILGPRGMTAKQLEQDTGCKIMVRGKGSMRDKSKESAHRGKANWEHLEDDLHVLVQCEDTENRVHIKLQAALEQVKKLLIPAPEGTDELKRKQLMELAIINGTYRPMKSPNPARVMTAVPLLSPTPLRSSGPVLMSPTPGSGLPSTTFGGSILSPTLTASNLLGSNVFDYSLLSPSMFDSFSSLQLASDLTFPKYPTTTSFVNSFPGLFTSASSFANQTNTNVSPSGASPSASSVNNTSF
Of the large screens only hits and unclear results are named; the others gave an inactive call.

CNc1nc2ccccc2n1CC(=O)c1ccccc1	none (no result: EBV gp42 inh, Bcl-xL primary, MCL1 BIM primary, GLD-1 RNA inh)
O=C1c2cccc3c([N+](=O)[O-])ccc(c23)C(=O)N1c1nccs1	Bcl-xL primary 31.4
c1ccc(-c2nnc(CN3CCCCC3)o2)cc1	none (no result: EBV gp42 inh)
Nc1c(-c2ccccc2)sc2ccc3ccccc3[n+]12	none (no result: EBV gp42 inh)
CC(C)CCN1CCN(Cc2cccc3cccnc23)CC1CCO (stereo unspecified)	none
Cc1ccc(S(=O)(=O)C(C#N)c2nc3ccccc3nc2OC(C)C)cc1 (stereo unspecified)	none
Cc1nn(-c2ccccc2)c2nc(C(Cl)(Cl)Cl)[nH]c(=O)c12	none
CNc1ccc(Br)cc(C(=O)/C=C/c2ccc(OC)cc2)c1=O	none
CCOCCCNc1nc2c(C)cccn2c(=O)c1/C=C1\SC(=S)N(C(C)CC)C1=O (stereo unspecified)	EBV gp42 inh 133, MEX-5 binding inconclusive
O=C(OCCN1C(=O)c2cccc3c(N4CCOCC4)ccc(c23)C1=O)c1cc(Cl)cc(Cl)c1	EBV gp42 inh 132 (no result: Bcl-xL primary, MEX-5 binding, MCL1 BIM primary, GLD-1 RNA inh)
CC(=O)Nc1ccc(N=Cc2c(O)c(C(=O)Nc3ccccc3)cc3ccccc23)cc1	EBV gp42 inh 135.9
Cc1cc2cc(CNC(=O)Cc3cccs3)ccc2n1C	none
CCCN1C(=O)/C(=C/c2c(NCCCOCC)nc3c(C)cccn3c2=O)SC1=S	none (no result: Bcl-xL primary, MEX-5 binding, MCL1 BIM primary, GLD-1 RNA inh)
O=C(c1cccn2c(=O)c3ccccc3nc12)N1CCN(c2ccccn2)CC1	none
COc1cc(-c2nc3ccc(C)cn3c2NCc2ccccc2)ccc1-c1cccc(Cl)c1	none (no result: EBV gp42 inh, Bcl-xL primary, MEX-5 binding, MCL1 BIM primary)
CCOC(=O)c1c(-c2ccccc2)csc1NC(=O)/C(C#N)=C/c1ccc(O)c(OC)c1	none
O=C(CNC(=O)c1ccc2c(c1)S(=O)(=O)N=C1CCCCCN12)Nc1ccc(F)c(F)c1	none (no result: EBV gp42 inh)
COc1ccc(/C=c2\sc3nc(=O)c(C)nn3c2=O)c(OC)c1	MEX-5 binding -40
CCOC(=O)NC(=O)/C(C#N)=C\Nc1sccc1C(=O)OC	Bcl-xL primary active, MCL1 BIM primary active, GLD-1 RNA inh active
CC1=C/C(=N\Nc2ccccc2[N+](=O)[O-])CC(C)(C)C1	none
O=c1[nH]c(Nc2ccccn2)cc2ccccc12	none (no result: EBV gp42 inh)
Cc1cc2nc3c(=O)n(C4CCCCC4)c(=O)[nH]c3nc2cc1N	EBV gp42 inh 141 (no result: Bcl-xL primary, MEX-5 binding, MCL1 BIM primary, GLD-1 RNA inh)
COc1ccc2c(c1)c(/C=C/c1cc[n+](C)cc1)cn2C	MEX-5 binding inconclusive, GLD-1 RNA inh 57.8 (no result: EBV gp42 inh)
Cc1cc[n+](-c2[nH]c(=O)sc2/C=N/N=C(\[O-])c2ccccc2)cc1C	EBV gp42 inh 137, MEX-5 binding inconclusive (no result: Bcl-xL primary, MCL1 BIM primary, GLD-1 RNA inh)
CCN1CCN(Cc2ccc(NC(=O)c3ccc(C)c(/C=C/c4cnc(Nc5cc(N6CCNCC6)nc(C)n5)cn4)c3)cc2C(F)(F)F)CC1	Bcl-xL primary 38 (no result: EBV gp42 inh)
COC(=O)c1ccc(C(NC(=O)OCc2ccccc2)/C(F)=C/[C@@H](C)C(=O)NCc2ccc(OC)c(OC)c2)cc1 (stereo partly specified)	none (no result: MEX-5 binding)
CCN1CCN(c2nc3ccccn3c(=O)c2C=O)CC1	Bcl-xL primary 31 (no result: EBV gp42 inh)
COc1ccc(C2CC(c3cccs3)=NN2c2ccc(C=O)cc2)cc1 (stereo unspecified)	MEX-5 binding -47
N#CC(c1nc2ccccc2nc1OCCO)S(=O)(=O)c1ccccc1 (stereo unspecified)	MEX-5 binding -38
CC(=O)c1cc2ccc(O)cc2oc1=O	Bcl-xL primary 48.2
CCCCN1C=CC(=C2C(=O)c3ccccc3C2=O)C=C1	MEX-5 binding -38
O=C(c1ccco1)[C@@H]1[C@@H]2C(=O)N(c3ccc(F)cc3)C(=O)[C@@H]2[C@H]2C=Cc3ccccc3N21	Bcl-xL primary 33 (no result: MEX-5 binding)
COc1cc2cc(C#N)c(SCC(=O)N3CCOCC3)nc2cc1OC	none
NS(=O)(=O)c1c(Sc2ccccc2C(=O)O)ccc2ccccc12	Bcl-xL primary 35, MCL1 BIM primary 46 (no result: EBV gp42 inh)
CC1(C)CC(=O)C=C(NNC(=O)c2ccccc2O)C1	GLD-1 RNA inh 52.7
CCC(NC(=S)NC1CCCCC1)c1ccc(C(C)C)cc1 (stereo unspecified)	none (no result: EBV gp42 inh, Bcl-xL primary, MCL1 BIM primary, GLD-1 RNA inh)
O=C(Cn1cnc2scc(-c3cccc([N+](=O)[O-])c3)c2c1=O)NCc1ccco1	EBV gp42 inh 66
COc1ccccc1NC(=O)c1ccc(N)cc1	none
O=C(O)CCC1c2cc3c4cc2OC2Oc5cc6c(cc51)C(CCC(=O)O)c1cc5c7cc1OC(O6)c1cc6cc(c1)Oc1cc(cc(C(=O)O)c1)Oc1cc8cc(c1)C(Oc1cc(c(cc1C5CCC(=O)O)C3CCC(=O)O)OC(O4)c1cc(cc(c1)Oc1cc(cc(C(=O)O)c1)O8)Oc1cc(cc(C(=O)O)c1)Oc1cc(cc2c1)Oc1cc(cc(C(=O)O)c1)O6)O7 (stereo unspecified)	MEX-5 binding -100, MCL1 BIM primary 42, GLD-1 RNA inh 97 (no result: EBV gp42 inh)
CSc1sccc1/C=C(/C#N)C(=O)c1ccco1	MEX-5 binding -27 (no result: EBV gp42 inh)
Cc1cccc(N=C2NC(=O)/C(=C3/C(=O)N(C)c4ccccc43)S2)c1C	Bcl-xL primary 50
NC(=O)C1(N2CCCCC2)CCN(Cc2nc(-c3cccs3)no2)CC1	MEX-5 binding -35
CC(C)c1cccc(C(C)C)c1NC(=O)COC(=O)C1=COCCO1	none
Cc1ccc(NC(=O)CCS(=O)(=O)c2cc3c(cc2Cl)NC(=O)CO3)cc1	MEX-5 binding -26 (no result: EBV gp42 inh)
CCN(CC(=O)Nc1c(F)cccc1F)C(=O)COc1ccc2c(C)cc(=O)oc2c1	none
CCSC1=N/C(=C\c2ccccc2)C(=O)N1	MEX-5 binding -39.9
N#CC(C(=O)NCc1ccccc1)c1nc2ccccc2nc1N1CCCC1 (stereo unspecified)	MEX-5 binding -97

High-throughput results as filed in PubChem BioAssay.
